Assay outcomes as filed in PubChem.
HT1080-NT tox: kills 2HG-producing HT-1080-NT fibrosarcoma cells. HT-1080-NT fibrosarcoma viability, CellTiter-Glo ATP luminescence, 48 h. Potency, µM (titrated, usually from 46.1 µM), inactives show top-dose activity, negative = less viability, usual class: cytotoxic. 360,000 tested, 1.6% active;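 also: NT is the 2HG producing partner of a matched IDH1 knockdown line; potency is read from the fitted curve at half-maximal effect; 0% = DMSO-treated cells and -100% = media-only wells without cells; nearly all actives have a fitted effect of over 55% in size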
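A 48-hour cytotoxicity screen used HT-1080-NT cells plated 2 hours before compound delivery. ATP-based CellTiter-Glo luminescence measured viability, normalized to DMSO and no-cell controls.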
HT1080 IDH1KD tx: toxicity to HT-1080 IDH1 knockdown cells (counter line). Potency, µM (highest dose often 46.1 µM), inactives show at the highest dose activity, negative = toxicity, actives largely listed as cytotoxic. 360,000 tested, 2% active. AID 686971. HT-1080 IDH1 knockdown viability, ATP luminescence, 48 h;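 also: potency is read from the fitted curve at half-maximal effect; 0% = DMSO wells and -100% = cell-free medium wells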
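Using the IDH1-knockdown HT-1080 line run in the same batch and compound series as the NT line, viability after 48 h at 37 °C was determined by CellTiter-Glo luminescence and expressed as % activity.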
TDP1 cell CPT: DT40-hTDP1 cell growth loss with CPT; Potency, µM (series often up to 46.2 µM), for the others: top-dose activity change, negative = growth inhibition, most hits filed as inhibitors; 420,000 tested, 12% active; AID 686979; chicken DT40 Tdp1-/-;hTDP1 cells + 20 nM CPT, ATP luminescence, 48 h; also: potency is read from the fitted curve at half-maximal effect; nearly all actives have a fitted effect of over 55% in size
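Cell growth measured by CellTiter-Glo luminescence after a minimum 48 h, 37 C compound exposure with 20 nM CPT in Tdp1-knockout DT40 cells stably expressing hTDP1, seeded 400/well; qHTS titration format.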
TDP1 cell noCPT: qHTS for Inhibitors of human tyrosyl-DNA phosphodiesterase 1 (TDP1): qHTS in cells in absence of CPT; DT40 Tdp1-/- hTDP1 cells, no CPT, ATP luminescence, 48 h; Potency, µM (top dose mostly 46.2 µM), inactives show top-dose activity change, negative = growth inhibition, actives largely listed as inhibitors; 420,000 tested, 15% active; AID 686978, 2013; also: potency is read from the fitted curve at half-maximal effect; nearly all actives have a fitted effect of over 55% in size
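Chicken DT40 Tdp1-/- cells stably complemented with human TDP1 were seeded at 400 cells/well with DMSO in place of 20 nM camptothecin. After compound pinning, cells grew at least 48 hr at 37 °C; viability read by CellTiter-Glo luminescence.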
IL-1B inflam inh: inflammasome signaling inhibition, IL-1 beta readout | 360,000 tested, 4.7% active | THP-1 LPS/ATP IL-1B secretion, AlphaLISA, 16 h; active compounds read low | activity change, % at 57.5 µM; in the data active = activity change below about -50%; inconclusive = mostly about -30% to -49%
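Secreted IL-1B measured by AlphaLISA bead assay after 16 h compound exposure of THP-1 cells; compounds (final up to 57.5 uM) added 1 h before LPS (250 ng/mL) and ATP (1.25 mM) stimulation; lower signal means less secretion.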
The depositor's hits bear a star; ? = inconclusive; / = no result given; ! = not active in a repeat; [ ] = dose if it differs, or a comment. An excerpt weighted towards active compounds, which were near 19% of everything screened. Unless noted, calls follow the shape of the dose curve; as a rule, active = well fitted curve in the direction sought with a large enough effect; inconclusive = small, poorly fitted or top-dose-only effect, or another doubt; inactive = no such curve, though single readings can be large; an effect the other way counts as inactive or inconclusive. Unless noted, % is scaled to controls: 0 for no effect and ±100 for the full control effect.

SMILES | HT1080-NT tox | HT1080 IDH1KD tx | TDP1 cell CPT | TDP1 cell noCPT | IL-1B inflam inh
Cc1ccccc1CCNC(=O)c1ccc(NC(=O)N2CC(C)Sc3ccccc32)cc1 (stereo unspecified) | / | / | 18.4µM* | 7.31µM* | /
COc1cc(NC(=O)C2CCCN(c3ncnc4c3nc3n4CCCCC3)C2)cc(OC)c1OC (stereo unspecified) | -24.5% | -3.3% | ? | ? | 11.2
COc1ccc(N(Cc2cc3ccccc3[nH]c2=O)C(=O)c2cccc(Cl)c2)cc1 | / | / | 16.4µM* | 23.1µM* | /
CC(C)Cn1c(N)c(C(=O)CSc2ccc3c(c2)OCCO3)c(=O)n(C)c1=O | -15.2% | ? | 4.11µM* | 3.66µM* | -7.9
CCOC(=O)c1cnc2ccc(Cl)cc2c1N1CCN(C)CC1 | -18.0% | -1.7%[9.24 µM] | ? | -28.5% | -24.8
CC(=O)NC(c1ccccc1)c1nc(/C=C/c2ccccc2)cs1 (stereo unspecified) | 0.2% | 3.3% | ? | ? | -11.3
Cc1ccc(-n2nc3c(=O)n(CCCC(=O)NCc4cccc(Cl)c4)nc(C)c3c2C)cc1 | -11.6% | ? | 23.1µM* | ? | -22.7
O=C(CNC(=O)c1ccc(Br)o1)NCc1ccccc1 | 7.4% | 4.9% | -23.7% | -1.4% | 26.0
OCCO[C@@H]1[C@@H](O)[C@H](O)[C@@H](CO)O[C@@H]1O | / | / | 6.7% | -15.8% | /
O=C1CCCCC/C1=N/Nc1ccc(OCc2ccccc2)cc1 | ? | ? | ? | ? | -14.8
O=C(CNS(=O)(=O)c1ccccc1)N1CCc2ccccc2C1 | 0.7% | 0.3% | -0.1% | 5.5% | -7.8
COC(=O)CC1=NN(c2nc3ccccc3s2)C(=O)/C1=C/N(C)C | 15.1% | -1.5% | -16.3% | -0.2% | -9.6
CC(C)(C)c1ccc(-c2nc(NCc3cccnc3)c3ccccc3n2)cc1 | 2.2% | -16.9% | ? | ? | -65.5*
CCc1ccccc1NC(=S)N1CCC(NC(=O)c2ccc(OC)cc2)CC1 | 10.2% | 25.4% | 29.1% | -21.0% | 8.9
Cc1ccc2c(c1)N(C(=O)CCC(=O)NCCCN1CCN(C)CC1)CCO2 | -0.6% | -1.8% | -0.1% | -26.1% | 12.2
C=CCOC(=O)C1=C(C)NC(=O)NC1c1cn(-c2ccccc2)nc1-c1cccs1 (stereo unspecified) | ? | 10µM* | ? | ? | -20.1
CC(C)CCC1CC(CSC(=N)N)OC1=O (stereo unspecified) | 1.0% | -10.1% | ? | 23.1µM* | -25.4
CCc1cc(C(=O)/C=C/c2cc3c(cc2C)OCCO3)c(O)cc1O | ? | -65.9% | 12.6µM* | 11.2µM* | /
O=C(O)c1cnn(-c2ccccc2)c1C(F)(F)F | 17.4% | ? | -7.9% | -0.5% | -4.1
Cc1ccc(C)c(N2CCN(CCCNC(=O)c3cnn(-c4ccc(F)cc4)c3C3CCN(C(=O)OC(C)(C)C)CC3)CC2)c1 | / | / | 4.11µM* | 3.26µM* | /
CCOC(=O)N1CCN(C(=O)C[C@@H]2C[C@@]3(C(=O)OCC)CCC=C3N(Cc3cccc4ccccc34)C2=O)CC1 | -0.2% | -13.7% | ? | 16.4µM* | 10.3
Cc1ccccc1C(=O)Nc1ccccn1 | 13.7% | 7.6% | -1.4% | -16.9% | 0.0
COc1ccc(CNC(=O)CCc2c(C)nc3nc(CNC(=O)OC(C)(C)C)nn3c2C)cc1 | / | / | -8.1% | -27.9% | /
COc1ccc(-c2nn(-c3ccc(F)cc3)c3c2cnc2ccc(F)cc23)cc1OC | / | / | -5.6% | -1.2% | /
Cc1cc(=O)oc2cc(OCc3ccc(S(=O)(=O)N4CCOCC4)cc3)ccc12 | -2.8% | 3.9% | ? | 29.1µM* | -20.4
SMILES | HT1080-NT tox | HT1080 IDH1KD tx | TDP1 cell CPT | TDP1 cell noCPT | IL-1B inflam inh
CCNC(=O)COC(=O)c1cccc(Br)c1 | -2.4% | 16.1% | -17.4% | -5.4% | 0.0
CC(=O)OC/C=C(C)/C=C/C=C(C)/C=C/C1=C(C)CCCC1(C)C | / | / | ? | 23.1µM*! | /
CCC(=O)c1ccc(OCC(=O)OCC(=O)N(C)CC(=O)Nc2ccc(F)cc2)cc1 | -9.3% | 5.1% | -18.0% | 2.3% | 19.3
COc1ccc(N2CCN(CC(=O)Nc3ccccc3C(=O)NC(C)c3ccccc3)CC2)cc1 (stereo unspecified) | -0.7% | -5.3% | ? | 20.6µM* | -28.2
COc1ccc(OC)c(S(=O)(=O)Nc2ccc(C(N)=O)cc2)c1 | 9.8% | 10.4% | -28.8% | -13.0% | 2.2
COc1cc(N/N=C(\C)c2ccc(O)c(C)c2)nc(-c2ccccc2)n1 | 20.6µM* | ? | ? | ? | -58.7*
Cc1ccc(S(=O)(=O)N2CCCC(C(=O)N3CCCc4ccccc43)C2)cc1 (stereo unspecified) | -13.1% | -5.1% | 20.6µM* | 20.6µM* | 8.5
CCN1CCN(Cc2ccc(NC(=O)c3cc(NC(=O)c4cc5cccc(OC)c5o4)cc(OC)c3)cc2C(F)(F)F)CC1 | ? | ? | 5.8µM* | 4.61µM* | -107.4*!
CCN1CCOC(=O)C1CC(=O)Nc1cc(Cl)ccc1C (stereo unspecified) | / | / | 7.31µM* | 14.6µM* | /
COc1ccc(/C=C2\SC(=O)NC2=S)cc1OC | ? | ? | 10.3µM* | ? | -73.7*
COc1cc(C)c(/C=C(\C#N)C(=O)Nc2cccc(C)c2)cc1C(C)C | -3.1% | -1.8% | -12.8% | ? | -7.4
